Experimental findings from ChEMBL document CHEMBL3988442, “University of Dundee, Small-Polar-MMV Screening Library” (2021) are described below.

For some assays here: Measured potencies and affinities stand elsewhere.

Parameters in all cases: scale not given: direction of the effect not stated beside the values
Assay [1] concerns the target Protein translocase subunit SecA (Escherichia coli (strain K12)) (UniProt P10408). The assay is described as follows: Assay to Identify E. coli SecA ATPase Inhibitors. The assay is classed as functional. The settings on record: 30 µM.
Assay [2] concerns the target T1, Ubiquitin-activating enzyme e1, putative (Leishmania donovani (strain BPK282A1)) (UniProt E9BSI1).
T1 sequence (whole entry): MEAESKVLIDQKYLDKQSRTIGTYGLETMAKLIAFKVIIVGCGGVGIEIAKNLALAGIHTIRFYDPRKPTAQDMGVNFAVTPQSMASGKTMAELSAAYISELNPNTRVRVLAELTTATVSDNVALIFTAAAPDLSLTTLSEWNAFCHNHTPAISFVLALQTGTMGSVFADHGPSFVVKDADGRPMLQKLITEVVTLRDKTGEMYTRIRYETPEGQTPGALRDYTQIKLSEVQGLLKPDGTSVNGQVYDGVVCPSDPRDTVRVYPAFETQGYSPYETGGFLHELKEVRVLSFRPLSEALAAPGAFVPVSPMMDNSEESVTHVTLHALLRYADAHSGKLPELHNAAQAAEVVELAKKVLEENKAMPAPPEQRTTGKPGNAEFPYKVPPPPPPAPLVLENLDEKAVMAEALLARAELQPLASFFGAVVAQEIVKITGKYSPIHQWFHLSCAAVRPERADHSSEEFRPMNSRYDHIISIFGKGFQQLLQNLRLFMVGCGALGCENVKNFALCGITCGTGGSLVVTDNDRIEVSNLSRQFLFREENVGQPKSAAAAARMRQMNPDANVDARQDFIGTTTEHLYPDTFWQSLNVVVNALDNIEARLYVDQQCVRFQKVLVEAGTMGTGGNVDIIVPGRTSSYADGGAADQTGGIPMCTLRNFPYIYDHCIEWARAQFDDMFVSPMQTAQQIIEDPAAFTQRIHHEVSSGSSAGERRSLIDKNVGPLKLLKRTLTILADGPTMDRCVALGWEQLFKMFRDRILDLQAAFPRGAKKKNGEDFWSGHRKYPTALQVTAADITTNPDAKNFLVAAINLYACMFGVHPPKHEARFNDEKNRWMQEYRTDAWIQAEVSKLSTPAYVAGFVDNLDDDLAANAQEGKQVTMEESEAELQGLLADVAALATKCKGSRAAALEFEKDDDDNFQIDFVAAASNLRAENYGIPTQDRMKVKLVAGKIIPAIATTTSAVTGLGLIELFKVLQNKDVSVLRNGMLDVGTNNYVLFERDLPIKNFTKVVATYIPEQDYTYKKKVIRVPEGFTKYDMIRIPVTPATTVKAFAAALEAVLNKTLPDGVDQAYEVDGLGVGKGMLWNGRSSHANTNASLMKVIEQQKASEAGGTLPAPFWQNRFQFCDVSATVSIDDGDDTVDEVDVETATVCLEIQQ
Briefly: Leishmania donovani Ubiquitin Activating Enzyme (LdE1). The assay is classed as functional. The settings on record: 30 µM.

The target in assay [3] is AMP-activated protein kinase, AMPK (Homo sapiens) (UniProt P54646+O43741+P54619+Q9UGJ0+Q9Y478+Q13131+Q9UGI9). Briefly: AMP-dependent Kinase enzyme assay. An in vitro enzyme assay that detects ADP turnover that is directly proportional to AMPK activity. This uses naive AMPK that is activated during the assay with MK-8722. The settings on record: 30 µM. The class given is functional.

The target in assay [4] is Sialic acid-binding Ig-like lectin 9 (Homo sapiens) (UniProt Q9Y336). Briefly: Hs-Siglec9 ALPHAscreen SOP 20170721. The settings on record: 10 µM.
Sialic acid-binding Ig-like lectin 9 (Homo sapiens), sequence (Q9Y336 whole entry): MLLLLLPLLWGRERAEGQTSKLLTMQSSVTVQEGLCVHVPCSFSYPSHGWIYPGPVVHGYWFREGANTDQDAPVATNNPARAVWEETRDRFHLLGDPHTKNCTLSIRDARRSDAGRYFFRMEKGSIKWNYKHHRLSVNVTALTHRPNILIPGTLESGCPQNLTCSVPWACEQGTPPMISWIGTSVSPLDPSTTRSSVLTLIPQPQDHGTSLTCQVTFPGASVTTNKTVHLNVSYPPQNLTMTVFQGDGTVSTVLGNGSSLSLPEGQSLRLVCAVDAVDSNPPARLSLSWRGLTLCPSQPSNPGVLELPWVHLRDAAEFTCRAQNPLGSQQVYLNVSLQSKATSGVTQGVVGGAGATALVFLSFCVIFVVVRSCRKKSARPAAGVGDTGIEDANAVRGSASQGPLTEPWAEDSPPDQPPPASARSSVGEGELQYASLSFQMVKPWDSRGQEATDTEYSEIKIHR
The test system of the next assay is Trypanosoma cruzi. Briefly: Trypanosoma cruzi phosphomannomutase and mannose-1-phosphate guanylyltransferase assay. The class given is functional. The settings on record: 10 µM.
Assay [5] deals with T2, Arginase-2, mitochondrial (Homo sapiens) (UniProt P78540).
T2 sequence (whole entry): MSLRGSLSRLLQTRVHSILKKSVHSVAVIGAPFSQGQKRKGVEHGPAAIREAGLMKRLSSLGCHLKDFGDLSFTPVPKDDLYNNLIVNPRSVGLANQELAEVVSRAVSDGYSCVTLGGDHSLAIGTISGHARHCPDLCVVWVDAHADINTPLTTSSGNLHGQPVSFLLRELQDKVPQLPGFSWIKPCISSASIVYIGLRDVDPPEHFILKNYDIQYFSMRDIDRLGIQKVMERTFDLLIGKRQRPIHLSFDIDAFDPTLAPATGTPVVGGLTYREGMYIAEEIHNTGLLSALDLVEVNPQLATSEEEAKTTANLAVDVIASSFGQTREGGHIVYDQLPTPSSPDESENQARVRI
The assay is described as follows: in vitro enzyme assay to detect the production of urea directly proportional to the activity of Arginase II. Note: in the data most compounds retested in dose-response had high values. The assay is classed as functional. The settings on record: 33.3 µM.

In assay [6] the target is T3, Proteasome subunit beta (Trypanosoma cruzi) (UniProt O96673).
T3 sequence (whole entry): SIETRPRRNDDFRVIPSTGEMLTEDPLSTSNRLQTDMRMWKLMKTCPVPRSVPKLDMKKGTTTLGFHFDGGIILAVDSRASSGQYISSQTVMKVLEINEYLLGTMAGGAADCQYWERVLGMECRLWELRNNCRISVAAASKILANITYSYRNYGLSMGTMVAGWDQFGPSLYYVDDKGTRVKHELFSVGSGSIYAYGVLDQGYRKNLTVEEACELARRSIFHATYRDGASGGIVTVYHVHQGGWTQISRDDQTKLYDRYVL
Briefly: Trypanosoma cruzi proteasome chymotrypsin-like activity (TcProtChymo) assay. Note: in the data most compounds retested in dose-response had high values. The class given is functional. The settings on record: 9.37 µM.

For a further assay, the species on record is Homo sapiens. Briefly: To identify inhibition of the IFN signalling (Jak-Stat) pathway via expression of an eGFP reporter gene under the control of an IFN-stimulated response element (ISRE) containing MxA promoter. The class given is functional. The settings on record: 30 µM. Background: Reporter assays use an easily measured gene product as a stand-in for the process of interest.

Assay [7] concerns the target T4, Tyrosyl-tRNA synthetase, putative (Trypanosoma cruzi (strain CL Brener)) (UniProt Q4DSP6).
T4 sequence (whole entry): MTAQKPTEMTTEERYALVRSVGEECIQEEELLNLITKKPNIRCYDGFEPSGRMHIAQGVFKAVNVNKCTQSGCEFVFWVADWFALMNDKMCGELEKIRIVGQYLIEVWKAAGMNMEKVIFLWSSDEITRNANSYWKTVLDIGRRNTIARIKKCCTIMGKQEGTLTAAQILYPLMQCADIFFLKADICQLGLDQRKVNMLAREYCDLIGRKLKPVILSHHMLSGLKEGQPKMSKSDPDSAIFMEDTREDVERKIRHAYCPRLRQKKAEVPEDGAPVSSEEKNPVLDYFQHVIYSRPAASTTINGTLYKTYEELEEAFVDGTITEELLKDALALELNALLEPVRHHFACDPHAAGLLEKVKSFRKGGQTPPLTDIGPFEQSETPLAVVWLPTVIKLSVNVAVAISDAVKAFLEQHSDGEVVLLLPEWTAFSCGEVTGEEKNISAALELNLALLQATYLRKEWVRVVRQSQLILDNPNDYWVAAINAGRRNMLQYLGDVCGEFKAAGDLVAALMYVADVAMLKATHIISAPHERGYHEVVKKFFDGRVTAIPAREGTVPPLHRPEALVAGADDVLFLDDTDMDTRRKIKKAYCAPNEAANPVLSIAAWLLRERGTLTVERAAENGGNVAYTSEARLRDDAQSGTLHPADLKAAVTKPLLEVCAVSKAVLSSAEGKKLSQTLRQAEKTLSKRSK
Briefly: Trypanosoma cruzi tyrosyl tRNA synthetase (TcYRS) _High Tyrosine SOP. Note: in the data most compounds retested in dose-response had high values. The settings on record: 30 µM. The assay is classed as functional.

Assay [8] deals with T4, Tyrosyl-tRNA synthetase, putative (Trypanosoma cruzi (strain CL Brener)). Briefly: Trypanosoma cruzi tyrosyl tRNA synthetase (TcYRS) SOP. The class given is functional. The settings on record: 30 µM.
Assay [9] has as its target Chromo domain-containing protein 1 (Saccharomyces cerevisiae (strain ATCC 204508 / S288c) (Baker's yeast)) (UniProt P32657). Briefly: ScCHD-1 Enzyme Inhibition Assay. Note: in the data most compounds retested in dose-response had high values. The assay is classed as functional. The settings on record: 30 µM.

Protein translocase subunit SecA (Escherichia coli (strain K12)), sequence (P10408 whole entry): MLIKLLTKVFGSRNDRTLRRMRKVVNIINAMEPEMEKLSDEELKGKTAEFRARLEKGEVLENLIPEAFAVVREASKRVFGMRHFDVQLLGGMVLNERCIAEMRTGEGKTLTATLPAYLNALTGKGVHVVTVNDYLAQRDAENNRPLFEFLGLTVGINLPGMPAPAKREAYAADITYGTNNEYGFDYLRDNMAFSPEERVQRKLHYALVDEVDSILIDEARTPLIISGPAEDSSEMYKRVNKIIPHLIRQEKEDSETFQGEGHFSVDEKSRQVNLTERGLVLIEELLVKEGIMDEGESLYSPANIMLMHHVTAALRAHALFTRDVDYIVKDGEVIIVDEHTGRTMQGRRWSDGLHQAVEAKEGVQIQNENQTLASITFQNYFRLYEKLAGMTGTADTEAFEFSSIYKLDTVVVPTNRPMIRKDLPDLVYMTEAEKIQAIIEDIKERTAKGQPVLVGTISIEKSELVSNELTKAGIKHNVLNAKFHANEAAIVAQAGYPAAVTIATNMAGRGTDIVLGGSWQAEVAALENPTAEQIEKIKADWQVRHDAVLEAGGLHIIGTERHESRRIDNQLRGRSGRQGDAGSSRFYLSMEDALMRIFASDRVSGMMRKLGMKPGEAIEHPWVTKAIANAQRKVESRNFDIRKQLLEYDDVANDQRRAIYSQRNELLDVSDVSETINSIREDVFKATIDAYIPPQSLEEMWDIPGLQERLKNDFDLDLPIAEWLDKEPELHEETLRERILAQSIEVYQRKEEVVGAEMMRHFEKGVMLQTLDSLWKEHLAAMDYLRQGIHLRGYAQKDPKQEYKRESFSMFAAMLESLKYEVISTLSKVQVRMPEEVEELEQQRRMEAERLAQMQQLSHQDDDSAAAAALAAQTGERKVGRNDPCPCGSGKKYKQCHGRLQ
Chromo domain-containing protein 1 (Saccharomyces cerevisiae (strain ATCC 204508 / S288c) (Baker's yeast)), sequence (P32657 whole entry, the tested form may be a part): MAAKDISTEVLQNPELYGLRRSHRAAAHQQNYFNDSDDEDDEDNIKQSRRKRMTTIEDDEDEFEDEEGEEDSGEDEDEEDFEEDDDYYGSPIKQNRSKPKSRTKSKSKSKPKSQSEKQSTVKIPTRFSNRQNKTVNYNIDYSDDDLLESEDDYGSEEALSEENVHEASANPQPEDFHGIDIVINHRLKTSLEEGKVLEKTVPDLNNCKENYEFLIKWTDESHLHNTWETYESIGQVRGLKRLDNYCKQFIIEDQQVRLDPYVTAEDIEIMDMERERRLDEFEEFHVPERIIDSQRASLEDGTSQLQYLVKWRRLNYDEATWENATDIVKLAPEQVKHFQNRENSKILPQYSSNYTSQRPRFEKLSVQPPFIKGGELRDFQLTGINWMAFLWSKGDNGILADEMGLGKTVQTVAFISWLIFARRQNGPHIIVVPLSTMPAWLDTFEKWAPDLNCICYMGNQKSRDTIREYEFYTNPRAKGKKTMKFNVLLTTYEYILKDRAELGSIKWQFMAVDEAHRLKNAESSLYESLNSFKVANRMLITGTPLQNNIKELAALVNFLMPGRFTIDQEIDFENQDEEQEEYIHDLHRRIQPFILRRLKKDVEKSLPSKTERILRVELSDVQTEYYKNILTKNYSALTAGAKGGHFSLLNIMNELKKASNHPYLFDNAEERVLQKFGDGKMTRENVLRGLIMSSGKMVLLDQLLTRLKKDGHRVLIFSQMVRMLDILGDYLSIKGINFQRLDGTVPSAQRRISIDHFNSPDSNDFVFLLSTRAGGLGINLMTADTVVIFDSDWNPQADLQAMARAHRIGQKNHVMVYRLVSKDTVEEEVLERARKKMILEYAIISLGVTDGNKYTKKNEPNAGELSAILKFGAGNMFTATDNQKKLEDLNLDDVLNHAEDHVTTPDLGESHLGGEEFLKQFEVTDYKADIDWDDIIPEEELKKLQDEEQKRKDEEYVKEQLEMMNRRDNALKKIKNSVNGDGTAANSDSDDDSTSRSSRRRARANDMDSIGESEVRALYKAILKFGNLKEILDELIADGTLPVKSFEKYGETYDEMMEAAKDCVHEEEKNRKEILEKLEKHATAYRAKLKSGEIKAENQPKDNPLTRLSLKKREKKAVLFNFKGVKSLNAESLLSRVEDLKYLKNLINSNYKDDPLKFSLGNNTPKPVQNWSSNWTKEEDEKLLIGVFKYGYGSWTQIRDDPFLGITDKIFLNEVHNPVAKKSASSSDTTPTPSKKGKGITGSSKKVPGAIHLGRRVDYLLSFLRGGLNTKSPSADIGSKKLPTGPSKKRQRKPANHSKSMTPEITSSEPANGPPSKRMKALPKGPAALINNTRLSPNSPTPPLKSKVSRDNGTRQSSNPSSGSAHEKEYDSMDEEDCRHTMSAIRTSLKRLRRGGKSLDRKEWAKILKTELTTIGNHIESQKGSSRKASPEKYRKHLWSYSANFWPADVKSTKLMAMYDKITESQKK

In the case of `CCc1nnc2n1CCN(CCS(=O)(=O)c1ccccc1)C2`, the Percent Effect is -7.25% in [1]; 13% in [2]; 6.16% in assay [3]; 15.6% in [4]; -3.37% in the assay on Trypanosoma cruzi; 1.07% in [5]. Further, the Percent Effect was -2.87% in [6]; 4.97% in the assay listed under Homo sapiens; 0.971% in assay [7]; 7.32% in [8]; -3.89% in assay [9].
Regarding `COc1cnc(C2(O)CCN(C(=O)c3ccncc3)CC2)c(OC)n1`, the Percent Effect was -4.14% in [1]; 4.05% in assay [2]; 8.66% in assay [3]; 2.87% in assay [4]; 2.77% in the assay with Trypanosoma cruzi; -1.16% in assay [5]. Besides, the Percent Effect was 3.74% in assay [6]; 8.85% in the assay filed under Homo sapiens; 2.15% in [7]; 9.09% in assay [8]; -11.8% in assay [9].
For `CCOc1cccc2c1OCC(C(=O)NS(=O)(=O)c1ccc(C)s1)=C2`, the Percent Effect in assay [1] was -4.93%; in assay [2] it was -8.11%; in assay [3] it was -7.07%; in assay [4] it was 7.91%; in the assay with Trypanosoma cruzi it was -1.98%; in [5] it was 4.01%. Further, the Percent Effect in assay [6] was 9.01%; in the assay filed under Homo sapiens it was 5.57%; in assay [7] it was -9.36%; in assay [8] it was -18.5%; in assay [9], -1.03%.
Take `CN(C)C(=O)N1CCN(Cc2ccccc2)[C@@H]2CS(=O)(=O)C[C@@H]21`: the Percent Effect in assay [1] is -0.429%; in [2] it was 2.7%; in assay [3], -4.73%; in assay [4] it was 3.84%; in the assay with Trypanosoma cruzi it was 4.25%; in assay [5], -1.43%. The Percent Effect in assay [6] is 10.9%; in the assay listed under Homo sapiens, 4.04%; in assay [7] it was 7.94%; in assay [8] it was 17.1%; in assay [9] it was -3.7%.
On to `CC(=O)N(Cc1noc(C)n1)C1CCN(Cc2ccon2)C1` (stereo not given), for which the Percent Effect was -2.71% in assay [1]; 21.5% in assay [2]; -1.98% in assay [3]; -4.08% in [4]; 1.13% with Trypanosoma cruzi; -3.66% in assay [5]. The Percent Effect in assay [6] was 22.3%; in the assay filed under Homo sapiens it was 10.2%; in assay [7], 3.12%; in assay [8] it was 15.2%; in assay [9], 52.1%.
On to `CC(C)c1nc(CC(=O)Nc2nc(CN3CCCCCC3)cs2)cs1`, for which the Percent Effect was -2.6% in [1]; -15.6% in [2]; -8.27% in [3]; -10.6% in assay [4]; 13.8% in the assay on Trypanosoma cruzi; -4.84% in [5]. For the same compound, the Percent Effect in [6] was 4.61%; in the assay listed under Homo sapiens it was 1.12%; in assay [7], 10.5%; in assay [8], 23.5%; in assay [9] it was -15.2%.
Regarding `CCc1ccc(C(=O)Nc2ccc(CC3CC(=O)NC3=O)cc2)cc1` (stereo not given), the Percent Effect in assay [1] was -1.66%; in [2], 8.22%; in assay [3], 15.3%; in assay [4], 3.15%; in the assay on Trypanosoma cruzi, 1.76%; in [5] it was 5.46%. For the same compound, the Percent Effect in assay [6] is 11.9%; in the assay filed under Homo sapiens, 11.7%; in assay [7] it was 2.15%; in assay [8] it was 12.5%; in assay [9], -6.28%.
As for `Cc1cc(N2CCN(C(=O)c3cc(Cl)c[nH]3)CC2)nc(N)n1`, the Percent Effect is 0.0114% in assay [1]; 8.22% in [2]; -3.11% in assay [3]; 13.8% in assay [4]; 5.36% with Trypanosoma cruzi; -2.4% in [5]. For the same compound, the Percent Effect in [6] was 15.3%; in the assay filed under Homo sapiens it was 17.5%; in assay [7], 10.4%; in assay [8] it was 13.6%; in assay [9] it was -0.523%.
With `Cc1ncc2c(n1)CN(CC(=O)Nc1nncs1)CC2`, the Percent Effect is -1.88% in assay [1]; 2.63% in [2]; -37.1% in assay [3]; 5.79% in assay [4]; 3.27% with Trypanosoma cruzi; 1.08% in [5]. Also, the Percent Effect in [6] is 6.01%; in the assay filed under Homo sapiens, -6.49%; in [7], 5.42%; in [8], 11.1%; in assay [9] it was -4.76%.
For the compound `O=C(NCCc1ccccc1)C1CCC(Cn2cnnn2)CC1` (stereo not given), the Percent Effect in assay [1] is -0.876%; in [2], -4%; in [3] it was 1.1%; in assay [4], 6.93%; in the assay with Trypanosoma cruzi it was -1.77%; in [5], -4.4%. The Percent Effect in [6] was 3.88%; in the assay filed under Homo sapiens it was -9.79%; in assay [7], 2.12%; in assay [8], 5.13%; in assay [9] it was 2.05%.
